Results filed as inconclusive are left out. Where a call stands in place of a potency, no number is given. Active and inactive are the calls of the source. The call rests on the fitted dose curve.

For 40 compounds, Potency results are on record in PubChem BioAssay (Tox21).
Potency means the concentration at half of the fitted maximal effect.

Beta-2 adrenergic receptor (Homo sapiens), sequence (P07550 whole entry, looked up): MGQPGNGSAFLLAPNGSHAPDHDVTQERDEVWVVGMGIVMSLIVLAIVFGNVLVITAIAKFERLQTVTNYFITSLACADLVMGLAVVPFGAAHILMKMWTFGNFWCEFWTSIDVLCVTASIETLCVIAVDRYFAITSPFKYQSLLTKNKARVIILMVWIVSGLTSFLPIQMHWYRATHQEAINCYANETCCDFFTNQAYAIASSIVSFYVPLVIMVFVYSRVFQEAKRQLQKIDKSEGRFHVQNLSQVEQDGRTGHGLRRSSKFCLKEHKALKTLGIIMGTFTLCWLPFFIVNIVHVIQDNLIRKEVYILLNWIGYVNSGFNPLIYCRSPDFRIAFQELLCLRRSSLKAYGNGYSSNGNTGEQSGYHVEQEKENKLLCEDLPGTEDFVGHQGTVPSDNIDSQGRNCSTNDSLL

This test has as its target Beta-2 adrenergic receptor (Homo sapiens) (UniProt P07550). Put plainly: Adrenergic beta2 receptor (ADRB2) small molecule antagonists, cell-based qHTS assay (AID 1963592). Further: nearly all actives have a fitted effect of over 50% in size. As to conditions: CHO-ADRB2 cells, isoproterenol-stimulated cAMP HTRF ratio, 0.5 h; series mostly up to 92.4 µM. The source says: U.S. Tox21 Program National Center for Advancing Translational Sciences [NCATS] Division of Preclinical Innovation [DPI] U.S. Environmental Protection Agency [EPA] National Institutes of Environmental Health Sciences [NIEHS] National Toxicology Program [NTP] U.S. Food and Drug Administration [FDA] Tox21 Assay Overview: Beta adrenergic receptors (Beta-ARs) belong to the G-protein coupled receptor (GPCR) superfamily, includes three subtypes - beta1, beta2, and beta3. Beta1-AR is the predominant receptor subtype expressed in the heart, and beta2-AR is expressed in the kidney, lung, blood vessel and in the heart, and beta3 is found in the adipocytes. Beta1 and 2 ARs couple to Gs protein and elevate cyclic adenosine mono phosphate (cAMP), which activates protein kinase A and leads to the downstream signaling responsible for the physiological actions. Beta-AR agonists or antagonists are the most prescribed therapeutic agents for heart failure and asthma, and these were one of the first target receptors for the rational drug design. Tox21 10K compound library was screened using the cAMP-Gs dynamic assay (Cisbio Bioassays, Shelton, CT) to identify agonists/antagonists of the Gs-coupled human adrenergic, beta2 receptor (ADRB2) in the CHO-ADRB2 cell line (Codex BioSolutions, Inc. Gaithersburg, MD), which stably over-expresses ADRB2. The principle of cAMP-Gs dynamic assay is based on HTRF technology, which facilitates the fluorescence resonance energy transfer (FRET) between donor Europium cryptate and acceptor d2-labeled cAMP. The cAMP generated within cells competes with the red acceptor, d2-labled cAMP, for binding to the monoclonal anti-cAMP-cryptate (Europium donor). An increase in intracellular cAMP leads to the disruption of FRET signal, and the signal is inversely proportional to the cAMP concentration. Propranolol HCl (Sigma-Aldrich, St. Louis, MO) was used as a positive control in the screening.
Tox21 Assay Protocol Summary: CHO-ADRB2 cells were dispensed at 1,000/well in 4uL assay medium into white/solid 1536-well plates (Greiner Bio-One North America Inc., Monroe, NC) using a Multidrop Combi dispenser (ThermoFisher Scientific, Waltham, MA). The assay plates were incubated at 37C and 5% CO2 for an overnight (18-20hr). Then positive control and test compounds dissolved in DMSO were transferred to the assay plates at 23nL using a Pintool station (Wako, San Diego, CA). Following the compound and positive control transfer, 1uL agonist-stimulation mix containing 1nM Isoproterenol HCl, 100uM IBMX and 25uM Ro-20-1724 was added to each well of the assay plates using BioRAPTR Flying Reagent Dispenser (FRD, Beckman Coulter, Brea, CA). The assay plates were incubated at room temperature for 0.5hr. Then 2.5ul each d2-labled cAMP and anti-cAMP-cryptate solutions were added separately to each well of the assay plates using an FRD and the assay plates were incubated at room temperature for 1hr. The fluorescence signal was measured at two different wavelengths (665nm and 615nm) using an Envision plate reader (Perkin Elmer, Shelton, CT). Data were expressed as the ratio of 665 nm/615 nm.
For orientation: Quantitative high-throughput screening tests each substance at several concentrations.
For the compound `CCOC(=O)CCN(SN(C)C(=O)Oc1cccc2c1OC(C)(C)C2)C(C)C`, the Potency entry is “inactive”. The entry for `c1ccc2c(c1)Sc1ccccc1N2CC1CN2CCC1CC2` (stereo not given) is “inactive”; for `O=NN1CCN(N=O)CC1` it is “inactive”; for `II` it is “inactive”.

Regarding `O=[N+]([O-])c1ccc(Oc2ccc(C(F)(F)F)cc2[N+](=O)[O-])cc1`, the Potency entry is “inactive”. As to `ClC(Cl)=C(Cl)Cl`, the Potency entry is “inactive”.

On to `CCc1cc2c(s1)-n1c(C)nnc1CN=C2c1ccccc1Cl`, for which the Potency entry is “inactive”.

As for `Clc1ccc(C(Cl)(Cl)Cl)cc1Cl`, the Potency result is “inactive”. With `O=c1[nH]c2ccccc2o1`, the Potency entry was “inactive”. For the compound `Oc1cccc(Cl)c1Cl`, the Potency entry was “inactive”. The entry for `Oc1cccc(-c2ccccc2)c1` is “inactive”; for `Cc1ccc(C)c2ccccc12` it is “inactive”; for `Cc1cc(C)c(C(=O)P(=O)(c2ccccc2)c2ccccc2)c(C)c1` it is “inactive”. With `CC(C)[C@]12CC(=O)[C@H](C)[C@H]1C2`, the Potency entry is “inactive”. On to `CCC1(CCC(C)C)C(=O)NC(=O)NC1=O`, for which the Potency entry was “inactive”. Turning to `COCC(C)N(C(=O)CCl)c1c(C)csc1C` (stereo not given), the Potency result is “inactive”. The entry for `CCCN1CCC[C@@H]2Cc3[nH]ncc3C[C@H]21` is “inactive”; for `CC(O)(CS(=O)(=O)c1ccc(F)cc1)C(=O)Nc1ccc(C#N)c(C(F)(F)F)c1` (stereo not given) it is “inactive”. On to `NC(=O)CI`, for which the Potency result is “inactive”. Regarding `N=C(N)[Se]`, the Potency result is “inactive”. On to `Nc1cc(Cl)ccc1O`, for which the Potency entry was “inactive”.

In the case of `CSC1=N[C@@](C)(c2ccccc2)C(=O)N1Nc1ccccc1`, the Potency entry was “inactive”. With `CCC/C(=N\OCC)C1=C(O)CC(CC(C)SCC)CC1=O` (stereo not given) the entry was “inactive”; with `CCOP(=S)(OCC)SCSCC`, “inactive”. Consider `CC[C@H](O)C(C[C@H](C)N(C)C)(c1ccccc1)c1ccccc1`, for which the Potency result is “inactive”. Consider `CCC[CH2][Sn]([CH2]CCC)([CH2]CCC)[CH2]CCC`, for which the Potency was 48.6 µM (active). The entry for `CN1CCN(C(=O)O[C@H]2c3nccnc3C(=O)N2c2ccc(Cl)cn2)CC1` is “inactive”. Consider `Fc1ccc(Oc2ccnc3cc(Cl)cc(Cl)c23)cc1`, for which the Potency result was “inactive”. Consider `N#CCCl`, for which the Potency entry is “inactive”. On to `CCC(C)(c1ccc(O)cc1)c1ccc(O)cc1`, for which the Potency result was “inactive”.

Consider `NC(=O)C(Cl)(Cl)Cl`, for which the Potency result is “inactive”. On to `CC(C)N(C(=O)COc1nnc(C(F)(F)F)s1)c1ccc(F)cc1`, for which the Potency result was “inactive”. For the compound `C[C@]12C=CC(=O)C=C1CC[C@@H]1[C@@H]2CC[C@@]2(C)[C@H]1CC[C@]2(C)O`, the Potency entry is “inactive”.

Regarding `Cn1cc(C2=C(c3cn(C4CCN(Cc5ccccn5)CC4)c4ccccc34)C(=O)NC2=O)c2ccccc21`, the Potency entry is “inactive”. The entry for `C(COCC1CO1)OCC1CO1` (stereo not given) is “inactive”; for `O=C(CCl)Nc1ccccc1` it is “inactive”.

Consider `CO/N=C(\C(=O)OC)c1ccccc1CO/N=C(\C)c1cccc(C(F)(F)F)c1`, for which the Potency result is “inactive”.

For `CCC(CC)(CNC(=O)CCCO)c1cccc(OC)c1`, the Potency result was “inactive”. In the case of `CC(C)[C@@H](C(=O)O[C@@H](C#N)c1cccc(Oc2ccccc2)c1)c1ccc(Cl)cc1`, the Potency result was “inactive”. With `CNC(=O)Oc1ccc(N(C)C)c(C)c1`, the Potency result was “inactive”.
